High-throughput results from PubChem.
The sample as a whole holds a higher share of hits than the screen did.
PNC inhibitor – inhibitors of perinucleolar compartment assembly | AID 2417 | 3.1% of 140,000 active | PC3M PTB-GFP, PNC prevalence imaging, 16 h; hits give low values | activity change (PNC), negative = inhibition, % at 10 µM;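 active = readout at or below -70, meaning at least 70% loss of cells showing the perinucleolar compartment, a nuclear body marking cancer cells; inconclusive = readout between -30 and a set limit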;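 also: plate controls were DMSO wells for no effect and camptothecin positive control wells for full effect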
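PC3M cells stably expressing PTB-GFP, 750–1000 cells/well, treated 16 h at 37 °C with compound (23 nl of library stock), in duplicate. After paraformaldehyde fixation and Hoechst stain, imaged at 20x; PNC prevalence scored by image analysis.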
12-hLO inh – 12-hLO (ALOX12) enzyme inhibition; P18054; purified 12-hLO, xylenol orange hydroperoxide absorbance; Potency, µM (doses to about 57.1 µM), for inactives: at the highest dose activity change, negative = inhibition, usual class: inhibitors; 0.12% of 150,000 active; AID 1452; also: potency is read from the fitted curve at half-maximal effect; nearly all actives have a fitted effect of over 55% in size
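150 nM 12hLO, 25 mM Hepes pH 7.0 + 0.01% Triton X-100; cpd preinc 15 min RT; 40 uM arachidonic acid, 30 min RT; Fe-XO 30 min; A573/A405 ratio as read-out.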
IMPase inh – membrane-permeable compound that blocks inositol monophosphatase | P97697 | CHO-M1 cells, IP1 accumulation, HTRF TR-FRET ratio | inhibition (IP1 accumulation), % at 46.1 µM | 120,000 tested, under 10 active | AID 901; active = well fitted curve in the direction sought with a large enough effect in the signal ratio, not every such curve was filed as active; inconclusive = small, poorly fitted or top-dose-only effect, or a change in a side signal; inactive = no such curve, though single readings can be large or run the other way; the % refers to the signal ratio;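 also: cells stimulated with carbachol in lithium chloride buffer; plate controls were DMSO basal wells for no effect and reference inhibitor wells for full effect; higher means more IMPase inhibition seen as more IP1 and lower FRET ratio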
Target sequence (P97697 whole entry, looked up): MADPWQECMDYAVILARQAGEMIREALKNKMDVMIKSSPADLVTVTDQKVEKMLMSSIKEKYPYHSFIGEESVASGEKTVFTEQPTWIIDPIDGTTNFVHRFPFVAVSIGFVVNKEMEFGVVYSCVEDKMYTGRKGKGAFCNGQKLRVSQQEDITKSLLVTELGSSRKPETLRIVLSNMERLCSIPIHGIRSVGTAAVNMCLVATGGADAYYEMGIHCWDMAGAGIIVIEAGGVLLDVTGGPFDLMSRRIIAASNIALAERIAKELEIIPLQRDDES
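Carbachol-driven Gq signalling in CHO-M1 cells (2000/well) generates IP1. Compounds that block IMPase raise IP1 and so reduce the FRET signal from Eu-anti-IP1 and d2-IP1 after a 10 min room-temperature lysis.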
IMPase Li cell – membrane-permeable IMPase blocker, potentiated with lithium; CHO-M1 cells, IP1 TR-FRET (IP-One), carbachol + lithium; Potency, µM (series often up to 59.4 µM), without a hit: at the highest dose activity, negative = IMPase inhibition, actives largely listed as inhibitors; 0.35% of 210,000 active; AID 1457;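 also: IP1 builds up when IMPase is blocked and the TR-FRET signal falls; potency is read from the fitted curve at half-maximal effect; plate controls were basal vehicle for no effect and high inhibitor control for full effect; nearly all actives have a fitted effect of over 50% in size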
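IP1 accumulation measured by competitive TR-FRET in lysed CHO-M1 cells after 30 min compound exposure at 37C, with a small lithium addition to potentiate weak responses. Hill-equation AC50 from ratio and donor-channel data.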
Starred values were filed as active, the others as inactive; u = inconclusive; x = no result shown; [ ] = dose if it differs, or a comment. Unless noted, calls follow the shape of the dose curve; as a rule, active = well fitted curve in the direction sought with a large enough effect; inconclusive = small, poorly fitted or top-dose-only effect, or another doubt; inactive = no such curve, though single readings can be large; an effect the other way counts as inactive or inconclusive. Unless noted, % is scaled to controls: 0 for no effect and ±100 for the full control effect.

SMILES	PNC inhibitor	12-hLO inh	IMPase inh	IMPase Li cell
O=C(N/N=C/c1cccc([N+](=O)[O-])c1)c1ccc2nc[nH]c2c1	u	5%	-8	36%[38.3 µM]
COc1cc(-n2c(=O)c3ccccc3n(CC(=O)c3ccc(Br)cc3)c2=O)cc(OC)c1OC	x	x	x	22µM*
CC(=O)OCC1CCCC2=C(C)C(=O)CCC21COC(C)=O (stereo unspecified)	-109*	-1%	x	-5%
Cc1cc(-c2ccccc2)nc(N2CCC(C(=O)NC(C)C)CC2)n1	-100*	-6%	1	8%[38.3 µM]
COc1ccc(C2C(C(=O)c3ccco3)=C(O)C(=O)N2Cc2cccnc2)cc1OC (stereo unspecified)	45	-12%	2	-18%[38.3 µM]
Clc1ccc(Sc2cc(Cl)c(-c3ccccc3)nn2)cc1	-13	0%	9	33%[38.3 µM]
O=C(COc1ccccc1Cl)N(Cc1ccco1)C1CCS(=O)(=O)C1 (stereo unspecified)	-111*	0%	8	x
C=CCn1c(NCCO)nc2sc3c(c2c1=O)CCC3	-114*	-6%	0	12%[38.3 µM]
COc1ccccc1OCCSc1nc(N)cc(N)n1	-100*	-1%	-2	6%
CCOC(=O)C1=C(C)NC(C)=C(C(=O)OC)[C@H]1c1cccc(Cl)c1Cl	x	-5%	3	x
Cc1cc(C(F)(F)F)c2c(N)c(C(=O)Nc3cc(C)on3)sc2n1	8	-8%	-10	11µM*
Cc1cccc(NC(=S)N2CCCCCC2)c1	-106*	-4%	x	-3%
CN(CC(=O)Nc1ccc(F)c(F)c1F)c1cnccn1	-100*	-3%	-10	-21%[38.3 µM]
Cc1ccc(NC(=O)c2ccccc2NC(=O)Cc2ccccc2)cc1	u	-4%	x	6%
CC(=O)N1c2ccccc2C(C)CC12CCCCC2 (stereo unspecified)	-83*	13%	-13	1%
CCc1ccc(C(c2c(C)nn(-c3ccccc3)c2N)c2c(C)nn(-c3ccccc3)c2N)cc1	-5	-21%	x	15%
O=C(CCNS(=O)(=O)c1cccc2nsnc12)NC1CCN(Cc2ccccc2)CC1	-112*	1%	13	10%
NC(N)=NC(=O)c1nc(Cl)c(N2CCCCCC2)nc1N	x	0%	2	12%
COc1cc(/C=C(/NC(=O)c2ccccc2)C(=O)Nc2ccc(O)cc2)c([N+](=O)[O-])cc1OC	1	0%	-3	x
COC(=O)C1=C(C)N(CCc2ccc(OC)c(OC)c2)C(=O)/C1=C\c1ccc(O)cc1	-116*	-2%	x	4%
COC(=O)c1c(-c2ccc(F)cc2)noc1N	-89*	0%	4	13%[38.3 µM]
Cc1ccc(C(=O)N2NC(c3ccc(F)cc3)C3C(=O)N(c4ccc(C)c(C)c4)C(=O)C32)cc1 (stereo unspecified)	-90*	1%	x	1%
C[C@H](NC(=O)N1CCc2nc(-c3ccccc3)c3c(c2C1)CO[C@@H](C)C3)c1ccccc1	x	1%[11.4 µM]	x	5%
CC(=O)c1c(C)nc2ccc(Br)cc2c1-c1ccccc1	x	x	x	10%
CN(C)c1ccc(C(=O)Nc2cc(C(F)(F)F)ccc2-n2cncn2)cc1	-92*	-3%	-4	-5%[38.3 µM]
SMILES	PNC inhibitor	12-hLO inh	IMPase inh	IMPase Li cell
O=C1c2ccccc2C(Cc2ccnc(F)c2)(Cc2ccnc(F)c2)c2ccccc21	x	-3%	x	16%
CCc1ccc2oc(-c3cccc(NC(=O)c4cc5ccccc5o4)c3)nc2c1	x	x	-14	x
CC(CCN(C)C)OC(=O)c1ccc(C(C)c2ccccc2)o1 (stereo unspecified)	-107*	3%	11	23%[38.3 µM]
COc1ccc(/C=C/C(=O)c2cc(F)ccc2OC(=O)c2ccccc2C)cc1OC	-88*	2%	x	8%
COc1ccccc1CNCCCCCCNCCCCCCCCNCCCCCCNCc1ccccc1OC	x	7%	19	11%
CCOC(=O)C1CCN(Cc2cc(C(C)C)c(O)c(C(C)C)c2)CC1	x	x	x	10%
COc1ccc(NC(=O)CC(=O)Nc2ccc(OC)cc2OC)c(OC)c1	-127*	-8%	-5	-9%[38.3 µM]
Cc1cc([N+](=O)[O-])nn1CC(=O)Nc1nccs1	-89*	3%	x	3%
CCOc1ccccc1NC(=O)CN(Cc1ccccc1)S(C)(=O)=O	-94*	2%	-1[1.84 µM]	24%[38.3 µM]
Cc1cc(C)cc(C(=O)N2CC(=O)Nc3ccccc32)c1	-80*	-3%	7	37%[38.3 µM]
O=c1c2c3c(sc2nc(NCCO)n1CCc1ccccc1)CCCCC3	-28	-5%	-7	-3%
